Assay [1] is described as follows: AP1 Signaling Pathway (AID 357). Note: % is set by controls: 0 for no effect and ±100 for the full control effect. The settings on record: ME-180 AP-1-bla reporter, EGF-induced, beta-lactamase ratio, 5 h; at 17.2 µM (top of the series) unless noted. The method in brief: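 Read-out was the 460nm/530nm emission ratio (excitation 405nm) after CCF4 loading for 2.5 hours at room temperature. Cells carried an AP-1-driven beta-lactamase reporter, were stimulated with EC50 EGF plus compound for 5 hours, and AC50 values came from titrations.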

Assay [2] is described as follows: NFAT Signaling Pathway (AID 444).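 Note: carbachol stimulus at about its EC50 of 1 µM final; % is set by controls: 0 for no effect and ±100 for the full control effect.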 The conditions noted are these: Jurkat NFAT-bla M1, carbachol, beta-lactamase ratio, 5 h; at 17.2 µM (top of the series) unless noted. In outline: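 Read-out: CCF4 FRET ratio (460 nm/530 nm) after 1 h RT dye loading, used for %activity and AC50 from titration series. Cells: Jurkat NFAT-β-lactamase/M1 line, treated with compound plus 1 uM carbachol for 5 h, 37 °C.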

Assay [3] in a line: Stat Signaling Pathway (AID 446).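 Note: ME-180 cervical cancer cells given 40 pM IL-6 alongside compound; SIE-controlled beta-lactamase reporter measured as 460/530 nm FRET emission ratio; % is set by controls: 0 for no effect and ±100 for the full control effect.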 The settings on record: ME-180 (cervical carcinoma) SIE beta-lactamase reporter, IL-6 stimulated, 5 h; at 17.2 µM (top of the series) unless noted. The method in brief: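 Overnight-plated ME-180 cells bearing a STAT Inducible Element beta-lactamase reporter; 5 h co-exposure to compound and 40 pM IL-6; values normalized to 300 pM IL-6 and 125 nM JAK inhibitor controls.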

Assay [4] deals with Glucocorticoid receptor (Homo sapiens) (UniProt P04150). Put plainly: GR-GFP Redistribution (AID 450;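 active = compounds whose dose series gives a full or clear partial fitted curve of increased nuclear translocation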; note: potency is the fitted concentration of half-maximal effect).

A number with no mark means an inactive call. Records with an inconclusive call do not appear. Calls of active or inactive are those of the source. Unless noted, calls come from the whole dose curve; as a rule, active = well fitted curve in either direction with a large enough effect (not every such curve was filed as active); inconclusive = small, poorly fitted or top-dose-only effect, or another doubt; inactive = flat fitted curve, though single readings scatter. A value given as a limit tells only on which side of the number the result lay.

Sequence of Glucocorticoid receptor (Homo sapiens) (P04150 whole entry, looked up): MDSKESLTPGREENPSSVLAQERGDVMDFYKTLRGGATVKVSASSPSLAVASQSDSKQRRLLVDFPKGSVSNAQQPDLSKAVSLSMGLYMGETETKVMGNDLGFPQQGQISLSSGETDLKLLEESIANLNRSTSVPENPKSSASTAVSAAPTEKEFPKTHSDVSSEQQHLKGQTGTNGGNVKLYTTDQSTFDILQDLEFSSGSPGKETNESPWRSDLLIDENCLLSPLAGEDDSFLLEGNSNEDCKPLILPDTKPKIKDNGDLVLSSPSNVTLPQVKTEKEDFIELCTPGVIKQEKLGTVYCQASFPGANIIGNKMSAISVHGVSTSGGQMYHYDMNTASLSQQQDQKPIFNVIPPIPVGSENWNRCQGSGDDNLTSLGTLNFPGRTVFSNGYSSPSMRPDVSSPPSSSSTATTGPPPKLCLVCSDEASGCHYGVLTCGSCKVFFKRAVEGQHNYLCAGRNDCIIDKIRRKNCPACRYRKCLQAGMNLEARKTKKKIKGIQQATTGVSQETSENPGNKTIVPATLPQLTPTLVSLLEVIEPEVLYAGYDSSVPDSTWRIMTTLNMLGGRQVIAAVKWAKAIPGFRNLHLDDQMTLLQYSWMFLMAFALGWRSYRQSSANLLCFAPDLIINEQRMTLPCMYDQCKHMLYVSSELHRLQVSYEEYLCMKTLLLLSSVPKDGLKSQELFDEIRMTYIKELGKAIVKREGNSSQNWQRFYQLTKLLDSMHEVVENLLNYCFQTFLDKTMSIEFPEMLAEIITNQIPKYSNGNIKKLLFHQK

Take `CCCNC(=O)N(C)c1nncnc1C(=O)NC`: the values for the activity change, negative = inhibition in assay [1] and in assay [2] were -9.23% and 2.36%, respectively. Also, the activity, negative = inhibition in assay [3] was -3.2%. The Potency in assay [4] is more than 20.6 µM.

With `Cn1c(O)c(C=Nc2ccc(Cc3ccncc3)cc2)c(=O)n(C)c1=O`, the activity change, negative = inhibition in assay [1] is -2.77%; in assay [2], -10.1%. In addition, the activity, negative = inhibition in assay [3] is -1.74%. Further, the Potency in assay [4] is more than 20.6 µM.

For the compound `Cc1cc(NCC2CCCO2)n2c(nc3ccccc32)c1C#N` (stereo not drawn), the activity change, negative = inhibition is -1.4% in assay [1] and -16.9% in assay [2]. Also, the activity, negative = inhibition in assay [3] is -2.4%. Besides, the Potency in assay [4] was more than 20.6 µM.

With `CCCCNc1nc2c(c(=O)n(C)c(=O)n2C)n1Cc1cccc(OC)c1`, the values for the activity change, negative = inhibition in assay [1] and in assay [2] were -11.7% and 2.13%, respectively. In addition, the activity, negative = inhibition in assay [3] was -17%. Moreover, in assay [4], the Potency was more than 20.6 µM.

For `ONC(=Nc1ccccc1)C(=Nc1ccccc1)NO`, the activity change, negative = inhibition is 4.05% in assay [1] and 9.94% in assay [2]. The activity, negative = inhibition in assay [3] was -0.28%. The Potency in assay [4] was more than 20.6 µM.

In the case of `CC1(C)Cc2c(sc3c4nnnn4c4nnnn4c23)CO1`, the activity change, negative = inhibition was -28.3% in assay [1] and -96.8% (active) in assay [2]. The activity, negative = inhibition in assay [3] was -26.4%. Also, the Potency in assay [4] is more than 20.6 µM.

`N#Cc1nc(COc2ccc(Br)cc2)oc1NCCN1CCOCC1`: the values for the activity change, negative = inhibition in assay [1] and in assay [2] were -17.9% and 10.5%, respectively. In addition, the activity, negative = inhibition in assay [3] was 1.36%. In assay [4], the Potency is more than 20.6 µM.

As for `CCc1cc2c(=O)c(-c3cscn3)coc2cc1O`, the activity change, negative = inhibition in assay [1] is -3.15%; in assay [2], -8.09%. Moreover, the activity, negative = inhibition in assay [3] was -14.6%. The Potency in assay [4] was more than 20.6 µM.

For the compound `COc1cc(-c2nn3c(C4CCCCC4)nnc3s2)cc(OC)c1OC`, the activity change, negative = inhibition in assay [1] is -16.1%; in assay [2], 10.4%. Moreover, in assay [3], the activity, negative = inhibition is 0.0449%. Besides, in assay [4], the Potency was more than 20.6 µM.

As for `CC(C)Cn1cnc2c(c1=O)c1nc3ccccc3nc1n2Cc1ccc2c(c1)OCO2`, the activity change, negative = inhibition in assay [1] was -7.49%; in assay [2] it was 8.7%. For the same compound, the activity, negative = inhibition in assay [3] is -6.69%. Also, in assay [4], the Potency is more than 20.6 µM.

`COc1cccc(C=NCCNC(=O)c2nonc2N)c1O`: the activity change, negative = inhibition in assay [1] is 0.441%; in assay [2], -9.52%. Further, the activity, negative = inhibition in assay [3] is 7.79%. The Potency in assay [4] is more than 20.6 µM.

As to `CCc1ccc(NC(=O)CSC2=C(C#N)C(c3ccco3)C3=C(CCCC3=O)N2)cc1` (stereo not drawn), the activity change, negative = inhibition is -12.8% in assay [1] and -17.6% in assay [2]. Also, in assay [3], the activity, negative = inhibition was -16.5%. Also, the Potency in assay [4] was more than 20.6 µM.

`COC(=O)c1ccccc1NC(=O)C1COc2ccccc2O1` (stereo not drawn): the activity change, negative = inhibition in assay [1] was -7.17%; in assay [2] it was -19.3%. The activity, negative = inhibition in assay [3] was 2.58%. The Potency in assay [4] was more than 20.6 µM.

As for `Cn1c[n+](C)cc1/C=N/O`, the activity change, negative = inhibition was 6.85% in assay [1] and 4.23% in assay [2]. The activity, negative = inhibition in assay [3] is -2.71%. Further, the Potency in assay [4] was more than 20.6 µM.

In the case of `Cc1cc(C)n(C(=O)CNC(=O)C2COc3ccccc3O2)n1` (stereo not drawn), the activity change, negative = inhibition is 15.9% in assay [1] and -7.83% in assay [2]. Further, in assay [3], the activity, negative = inhibition was 24.9%. Further, the Potency in assay [4] was more than 20.6 µM.

As for `C=CCn1c(SCc2c(F)c(F)c(F)c(F)c2F)nc(O)cc1=O`, the activity change, negative = inhibition in assay [1] is 4.5%; in assay [2], 25.9%. For the same compound, the activity, negative = inhibition in assay [3] was -10.5%. Further, the Potency in assay [4] was more than 20.6 µM.

With `Cc1ccc(-n2nc3cc(Cl)c(NC(=O)c4ccco4)cc3n2)cc1`, the activity change, negative = inhibition in assay [1] is 28.5%; in assay [2], -3.83%. For the same compound, the activity, negative = inhibition in assay [3] is -1.11%. Also, the Potency in assay [4] was more than 20.6 µM.

Regarding `COc1ccccc1N1CCN(C2CCN(C(=O)c3cc(OC)c(OC)c(OC)c3)CC2)CC1`, the activity change, negative = inhibition is 12.5% in assay [1] and 4.07% in assay [2]. Moreover, the activity, negative = inhibition in assay [3] is 10.4%. Also, in assay [4], the Potency was more than 20.6 µM.

Turning to `C=CCOC(=O)C1=C(C)NC(SCC(=O)Nc2ccc(C)c(Cl)c2)=C(C#N)C1c1ccco1` (stereo not drawn), the activity change, negative = inhibition in assay [1] was -4.79%; in assay [2], 7.32%. Also, the activity, negative = inhibition in assay [3] was 6.22%. Besides, in assay [4], the Potency was more than 20.6 µM.

Take `COc1ccc(/C(O)=C2\C(=O)C(=O)N(CCN(C)C)C2c2cccc(OC)c2OC)cc1Cl` (stereo not drawn): the results for the activity change, negative = inhibition in assay [1] and in assay [2] were -2.56% and 11.9%, respectively. The activity, negative = inhibition in assay [3] is 8.3%. In addition, the Potency in assay [4] was more than 20.6 µM.

Turning to `COc1ccc(Cn2c(O)cc(=O)[nH]c2=O)cc1`, the figures for the activity change, negative = inhibition in assay [1] and in assay [2] were 27.1% and -0.64%, respectively. For the same compound, the activity, negative = inhibition in assay [3] is -3.75%. In assay [4], the Potency is more than 20.6 µM.

As for `CN(C)c1oc(-c2cccs2)nc1C#N`, the activity change, negative = inhibition in assay [1] was -7.44%; in assay [2], 8.47%. In assay [3], the activity, negative = inhibition is 10.4%. Besides, the Potency in assay [4] is more than 20.6 µM.

Turning to `O=c1c(C=NCCCn2ccnc2)c(-c2ccccc2)[nH]n1-c1nc2ccccc2s1`, the activity change, negative = inhibition in assay [1] was -0.182%; in assay [2], -18.1%. Further, the activity, negative = inhibition in assay [3] is -15.5%. Besides, the Potency in assay [4] was more than 20.6 µM.

Consider `N#CC12CCCCC1CC1CCCCC1(C#N)N2Cc1ccccn1` (stereo not drawn), for which the activity change, negative = inhibition was 3.99% in assay [1] and -14.8% in assay [2]. Besides, the activity, negative = inhibition in assay [3] was 19.1%. The Potency in assay [4] was more than 20.6 µM.

As to `CCOc1ccc(CCNC(=O)C(O)c2ccccc2)cc1` (stereo not drawn), the activity change, negative = inhibition was 13% in assay [1] and 4.66% in assay [2]. In assay [3], the activity, negative = inhibition was 18.6%. In addition, the Potency in assay [4] is more than 20.6 µM.

For the compound `COc1ccc2c(=O)c(-c3nc(C)cs3)coc2c1`, the activity change, negative = inhibition in assay [1] is 13.2%; in assay [2], 15.3%. Further, the activity, negative = inhibition in assay [3] is 12.4%. For the same compound, the Potency in assay [4] was more than 20.6 µM.

As to `CC(C)C1C(C#N)=C(N)Oc2n[nH]c(C(C)(C)C)c21` (stereo not drawn), the activity change, negative = inhibition in assay [1] was -20.9%; in assay [2], -6.87%. Moreover, the activity, negative = inhibition in assay [3] is -18.4%. In addition, the Potency in assay [4] was more than 20.6 µM.

As for `O=C(NCCCNCc1ccccc1)/C(=N\O)c1ccccc1`, the figures for the activity change, negative = inhibition in assay [1] and in assay [2] were -2.86% and -1.67%, respectively. For the same compound, in assay [3], the activity, negative = inhibition is 4.93%. The Potency in assay [4] is more than 20.6 µM.

Turning to `Cc1cc(=O)oc(C)c1C(=O)NC12CC3CC(CC(C3)C1)C2`, the figures for the activity change, negative = inhibition in assay [1] and in assay [2] were -5.66% and 1.02%, respectively. Moreover, the activity, negative = inhibition in assay [3] was 1.82%. Further, in assay [4], the Potency is more than 20.6 µM.

With `COC(=O)c1cc(OC)c(OC)cc1N`, the activity change, negative = inhibition in assay [1] is 0.8%; in assay [2] it was 0.905%. Also, the activity, negative = inhibition in assay [3] was -0.00836%. Also, the Potency in assay [4] was more than 20.6 µM.

On to `CC1(C)Cc2c(c(-c3ccccc3Cl)[nH]c(=O)c2C#N)CO1`, for which the activity change, negative = inhibition is 13% in assay [1] and -5.06% in assay [2]. Also, the activity, negative = inhibition in assay [3] is 2.62%. Besides, the Potency in assay [4] was more than 20.6 µM.

As for `CC(C)c1nc2n[nH]c(N)c2c2c1CCC2`, the activity change, negative = inhibition in assay [1] is 3.28%; in assay [2] it was 9.31%. Further, the activity, negative = inhibition in assay [3] was -1.39%. Also, the Potency in assay [4] was more than 20.6 µM.

On to `Cc1ccc2[nH]c3c(NCCN4CCOCC4)ncnc3c2c1`, for which the activity change, negative = inhibition is -6.77% in assay [1] and 7.47% in assay [2]. Moreover, in assay [3], the activity, negative = inhibition was 0.396%. For the same compound, the Potency in assay [4] was more than 20.6 µM.

As for `CSc1ccccc1NC(=O)c1c(Br)cnn1C`, the activity change, negative = inhibition in assay [1] was -8.39%; in assay [2], -10.8%. The activity, negative = inhibition in assay [3] is 1.88%. In addition, the Potency in assay [4] is more than 20.6 µM.

As to `CCOc1c(C)cc2[nH]c(CCC(=O)O)nc2c1C`, the activity change, negative = inhibition was 7.73% in assay [1] and -1.66% in assay [2]. In addition, the activity, negative = inhibition in assay [3] was 7.03%. In assay [4], the Potency is more than 20.6 µM.

`CC(=O)/C(C#N)=C1\NC(=O)C(Cc2ccccc2Cl)S1` (stereo not drawn): the activity change, negative = inhibition in assay [1] was 8.76%; in assay [2] it was -3.03%. Also, the activity, negative = inhibition in assay [3] is -6.04%. Moreover, the Potency in assay [4] is more than 20.6 µM.

`CC(O)(C#CCN1CCOCC1)c1ccccc1` (stereo not drawn): the activity change, negative = inhibition in assay [1] is -0.153%; in assay [2] it was 8.45%. The activity, negative = inhibition in assay [3] was 7.2%. The Potency in assay [4] was more than 20.6 µM.
